Screening results deposited in PubChem by National Center for Advancing Translational Sciences (NCATS).
IMPase Li inh = IMPase inhibition in cells with lithium potentiation; CHO-M1 cells, IP1 TR-FRET (IP-One), carbachol + lithium; Potency, µM (titrated, usually from 59.4 µM), for the others: top-dose activity, negative = IMPase inhibition, actives largely listed as inhibitors; 210,000 compounds, 0.35% hits;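 further: IP1 builds up when IMPase is blocked and the TR-FRET signal falls; potency means the concentration at half of the fitted maximal effect; plate controls were basal vehicle for no effect and high inhibitor control for full effect; nearly all actives have a fitted effect of over 50% in size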
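Readout is a homogeneous TR-FRET IP1 immunoassay (Ex 320, Em 665 and 620), where raised cytosolic IP1 lowers signal. Cells were CHO-M1 treated 30 min at 37C with test compounds plus a little lithium; AC50 values came from Hill-equation fitting.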
HPGD block = inhibitors of human 15-hydroxyprostaglandin dehydrogenase (HPGD) | Potency, µM, for inactives: at the top dose activity change, negative = inhibition, usual class: inhibitors | 150,000 compounds, 4.3% hits | purified HPGD, NADH fluorescence kinetic, PGE2 substrate; active means well fitted inhibition curve with a large enough effect, not every such curve was filed as active; inconclusive means small, poorly fitted or top-dose-only effect, or another doubt; inactive means no such curve, though single readings can be large or run the other way; further: potency means the concentration at half of the fitted maximal effect
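NADH formation kinetics: reaction with 30 uM PGE2 and 1 mM NAD+ (final), 20 nM enzyme, Tris-HCl pH 8 with Tween 20, after 15 min compound preincubation at room temperature. Fluorescence change, last versus first of five reads.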
ALDH1A1 block = ALDH1A1 (human) enzyme inhibition; AID 1030; P00352; Potency, µM (highest dose often 75.3 µM), for inactives: top-dose activity, negative = inhibition, usual class: inhibitors; 220,000 compounds, 7.3% hits; Purified ALDH1A1, NADH fluorescence, propionaldehyde substrate; active means well fitted inhibition curve with a large enough effect, not every such curve was filed as active; inconclusive means small, poorly fitted or top-dose-only effect, or another doubt; inactive means no such curve, though single readings can be large or run the other way;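 further: potency means the concentration at half of the fitted maximal effect; plate controls were no enzyme wells and a reference inhibitor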
12-hLO inh = blocks human 12-lipoxygenase activity; AID 1452; Potency, µM (doses to about 57.1 µM), for the others: at the highest dose activity change, negative = inhibition, most hits filed as inhibitors; 150,000 compounds, 0.12% hits; purified 12-hLO, xylenol orange hydroperoxide absorbance; further: potency means the concentration at half of the fitted maximal effect; nearly all actives have a fitted effect of over 55% in size
Target sequence (P18054 whole entry, looked up): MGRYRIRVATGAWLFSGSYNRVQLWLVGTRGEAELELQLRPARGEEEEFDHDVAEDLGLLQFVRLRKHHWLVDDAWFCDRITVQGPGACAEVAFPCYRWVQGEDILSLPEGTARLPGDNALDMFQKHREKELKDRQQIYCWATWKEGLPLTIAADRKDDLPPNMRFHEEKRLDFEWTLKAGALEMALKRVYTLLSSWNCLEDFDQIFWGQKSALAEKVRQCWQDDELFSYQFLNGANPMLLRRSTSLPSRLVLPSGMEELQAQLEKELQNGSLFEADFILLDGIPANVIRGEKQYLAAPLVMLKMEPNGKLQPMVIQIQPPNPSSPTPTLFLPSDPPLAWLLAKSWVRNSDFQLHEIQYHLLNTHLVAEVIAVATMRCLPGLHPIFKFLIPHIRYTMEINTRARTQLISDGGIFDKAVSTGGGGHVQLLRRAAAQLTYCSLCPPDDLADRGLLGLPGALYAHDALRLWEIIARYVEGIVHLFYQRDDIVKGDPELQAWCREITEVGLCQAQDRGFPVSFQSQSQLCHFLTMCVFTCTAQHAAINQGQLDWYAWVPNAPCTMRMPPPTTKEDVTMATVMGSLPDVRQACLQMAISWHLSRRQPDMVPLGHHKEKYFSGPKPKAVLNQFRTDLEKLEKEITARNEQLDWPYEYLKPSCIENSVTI
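Lipoxygenase turnover measured by absorbance at 573 and 405 nm after Fe-XO development. Human 12hLO 150 nM, arachidonate 40 uM, pH 7.0 Hepes buffer with detergent; 15 min compound preincubation, 30 min reaction.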
IMPase inh = membrane-permeable compound that blocks inositol monophosphatase; P97697; CHO-M1 cells, IP1 accumulation, HTRF TR-FRET ratio; inhibition (IP1 accumulation), % at 46.1 µM; 120,000 tested, under 10 active; AID 901; active means well fitted curve in the direction sought with a large enough effect in the signal ratio, not every such curve was filed as active; inconclusive means small, poorly fitted or top-dose-only effect, or a change in a side signal; inactive means no such curve, though single readings can be large or run the other way; the % refers to the signal ratio;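 further: cells stimulated with carbachol in lithium chloride buffer; plate controls were DMSO basal wells for no effect and reference inhibitor wells for full effect; higher means more IMPase inhibition seen as more IP1 and lower FRET ratio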
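Seeded CHO-M1 cells were dosed with compound at up to 46 uM, stimulated with carbachol for 30 min, then lysed in IP-One detection reagents. Higher IP1 lowers the TR-FRET signal.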
PNC inhibitor = blocks assembly of the perinucleolar compartment; activity change (PNC), negative = inhibition, % at 10 µM; AID 2417; PC3M PTB-GFP, PNC prevalence imaging, 16 h; hits give low values; 140,000 compounds, 3.1% hits;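 active means readout at or below -70, meaning at least 70% loss of cells showing the perinucleolar compartment, a nuclear body marking cancer cells; inconclusive means readout between -30 and a set limit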;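 further: plate controls were DMSO wells for no effect and camptothecin positive control wells for full effect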
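Read-out is percentage of cells bearing a perinucleolar compartment, from automated 20x imaging of fixed, Hoechst-stained PC3M PTB-GFP cells. Cells were seeded 4 h, then exposed 16 h to compound (23 nl of library stock) in duplicate plates.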
* hit, by the source's call; ? = inconclusive; / = no result shown; [ ] = another dose, or the depositor's remark. Most compounds without a hit are left out; they make up all but 11% or so of the library. Unless noted, the call rests on the fitted dose curve; in most records, active means well fitted curve in the direction sought with a large enough effect; inconclusive means small, poorly fitted or top-dose-only effect, or another doubt; inactive means no such curve, though single readings can be large; an effect the other way counts as inactive or inconclusive. Unless noted, on the % scale 0 is the no-effect control and ±100 the full control effect.

SMILES	IMPase Li inh	HPGD block	ALDH1A1 block	12-hLO inh	IMPase inh	PNC inhibitor
CCc1cc2cc3c(cc2nc1SCC(=O)N1CCN(C(=O)c2ccco2)CC1)OCO3	6%[38.3 µM]	-17%	?	-8%	3	-24
O=C(Nc1cccnc1)c1noc2c1CCCC2	5%[38.3 µM]	-14%	22µM*	0%	2	-3
COc1ccc(Nc2nc3ccccc3nc2NS(=O)(=O)c2ccc(Cl)cc2)cc1OC	/	/	/	/	5	/
CC12CC[C@@H]3c4ccc(OS(=O)(=O)O)cc4CC[C@H]3C1CCC2=O (some centres not stated)	1%	1%	-9%[20.9 µM]	-1%[25.6 µM]	2[20.6 µM]	/
CCOc1cc(OCC)cc(C(=O)Nc2cccnc2)c1	-19%[38.3 µM]	-2%	-3%	-5%	-13	-91*
COCCn1c(SCC(=O)Nc2nnc(C)s2)nnc1-c1c[nH]c2ccccc12	11%[38.3 µM]	-10%	5%	0%	-5	17
COc1ccc(C2NC(=S)NC(C)=C2C(=O)Nc2ccccn2)cc1OC (configuration not stated)	3%	-3%	5%	-3%	/	?
COc1ccc(/C=N\NC(=O)c2cc(O)c(O)c(O)c2)cc1CN1CCN(c2ccc(F)cc2)CC1	30%	-23%	13µM*	-13%	6	-13
Cc1ccc(NC(=O)C(=O)NCCCN2CCOCC2)cc1C	/	/	/	/	4	/
CCOC(=O)C1=C(CBr)NC(=O)NC1C (configuration not stated)	-1%	/	14µM*	/	/	/
Cc1cc(C)c(C#N)c(SCC(O)CS(=O)(=O)Cc2ccccc2)n1 (configuration not stated)	-2%[38.3 µM]	-18%	28µM*	-5%	2	45
Cc1cc2nc(/C=C/c3nc4cc(C)c(C)cc4[nH]3)[nH]c2cc1C	/	/	-3%	/	/	/
CCOC(C)(C)C	1%	-1%	6%	-3%	/	/
S=c1[nH]nc(Nc2cccc(Cl)c2)s1	6%	/	2.5µM*	/	/	/
O=C(c1cc2cc(Cl)ccc2oc1=O)N1CCCC1	-1%	-21%	-10%	-1%	-6[0.369 µM]	17
Cc1ccc(C(=O)N2CC(C(=O)O)C2)cc1	6%	/	-2%	/	/	/
O=C(NCc1ccccc1)c1cccc(COc2ccc3c(c2)CCC3)c1	7%	-8%	2%	-1%	7	?
CN(C)S(=O)(=O)c1cc(NC(=O)CN2CCN(c3ccc(O)cc3)CC2)ccc1Cl	7%	/	13µM*	/	/	/
O=C(O)COc1ccc(C(=O)Cc2ccc3c(c2)OCCCO3)c(O)c1	-10%[38.3 µM]	?	22µM*	-16%	3	-14
CCNC(=S)N1CCN(C(c2ccccc2)c2ccccc2)CC1	39%[38.3 µM]	-13%	3.2µM*	-6%	-3[1.84 µM]	-29
C/C(Cl)=C\Cn1c(N2CCCCCC2)nc2c1c(=O)n(C)c(=O)n2C	5%[38.3 µM]	4%	3.5µM*	-4%	14	-16
Cc1cccc(NC(=O)CSc2nnc3scc(-c4ccccc4)n23)c1	/	/	/	/	-2	/
CC[C@H]1CC[C@H]2[C@@H]3CC=C4C[C@H](OC(C)=O)[C@@H](N)C[C@@]4(C)[C@H]3CC[C@@]12C	2%	-6%	6%[13.5 µM]	-3%[11.4 µM]	/	/
Clc1cccc2c1CN(C1=NCCN1)C2	8%	1%	4%	0%	5	/
O=C1C=CC(=Nc2cccc3c(N=C4C=CC(=O)O4)cccc23)O1	16%	?	?	-8%[11.4 µM]	/	/
SMILES	IMPase Li inh	HPGD block	ALDH1A1 block	12-hLO inh	IMPase inh	PNC inhibitor
CCn1c(SCC(=O)N2CCN(c3cccc(Cl)c3)CC2)nc2ccccc2c1=O	16%	-18%	28µM*	-1%	14	?
O=C(c1ccc(-n2cccc2)cc1)N1CCCCC1	7%	/	32µM*	/	/	/
Cc1cccn2c(Nc3ccccc3)c(-c3cccs3)nc12	/	/	/	/	7	/
CC(C)C(C(=O)O)N1C(=O)/C(=C/c2cccn2C)SC1=S (configuration not stated)	5%	-16%	-7%	-16%	/	-9
O=C(NCc1cccs1)c1nc2c(nnn2Cc2ccc(F)cc2)c(=O)[nH]1	1%	14µM*	-1%	-7%	?	-21
O=C(c1cc2cc([N+](=O)[O-])ccc2s1)N1CCCCC1	-5%	/	14µM*	/	/	/
CCCS(=O)(=O)c1nc(S(=O)(=O)c2ccc(C)cc2)c(NCCCN2CCOCC2)s1	-1%[38.3 µM]	-15%	14µM*	-1%	6	-18
CCCNC(=O)c1c(C)cc(=O)oc1C	-6%[38.3 µM]	-11%	-1%	-2%	-4	?
CCC(=O)NC(=S)NNC(=O)COc1ccc(Br)cc1	-9%	/	24µM*	/	/	/
CC1CCN(c2c(NCC3CCC(C(=O)Nc4ccccn4)CC3)c(=O)c2=O)CC1 (configuration not stated)	10%	22µM*	7%	-1%	/	-119*
COc1ccc(-n2c(C)cc(/C=N/Nc3nnc(C)n3N)c2C)cc1	14%	-19%	13µM*	-3%	-1	22
O=C(O)c1ccc(NC2=C(N3CCOCC3)C(=O)c3ccccc3C2=O)cc1	51%	-12%	19µM*	-2%	/	?
O=C(NCc1ccccc1Cl)C1CCN(C(=O)c2sccc2-n2cccc2)CC1	21%[38.3 µM]	-5%	1.4µM*	8%	9	60
CCN1C(=O)/C(=C/c2ccc(N3CCCC3)cc2)NC1=S	24%	-18%	13µM*	-27%	/	25
Cc1ccc(NC(=O)c2ccccc2-c2ccc(C(F)(F)F)cc2)cc1S(=O)(=O)N1CCOCC1	4%	-16%	10%	3%	/	49
NCCCCC(N)C(=O)NC(Cc1ccc(O)cc1)C(=O)NC(CCCCN)C(=O)O (configuration not stated)	-6%	-19%	-8%	-3%	/	/
CCn1c(CNC(=O)Cc2ccc(OC)cc2)nnc1SCC(=O)c1ccccc1	7%	/	2.8µM*	/	/	/
CN(C)c1ncnc2ccc(-c3ccccc3C#N)cc12	?	?	?	5%	/	/
